Data from PubChem BioAssay (EPA / NIEHS).
Results filed as inconclusive are left out. Activity calls are given as the source filed them. Rule for the calls: active = hit-call score of the fitted dose curve at least 0.9, where 1 is the maximum; inconclusive = response in the unintended direction; inactive = score below 0.9.

Columns and labels:
[1] = ACEA_AR_agonist_AUC_viability: ACEA Biosciences xCELLigence Real-Time Cell Analysis on Androgen Receptor Agonism for Viability (AID 2283775);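 for AC50: viability read 80 hours after compound addition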
Procedure, shortened: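 Read-out is area under the impedance curve at 80 h post-dose in 22Rv1 cells, with DMSO as baseline and signal loss taken as reduced viability. Compounds ran in duplicate from 100 uM final.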

[2] = ACEA_AR_antagonist_AUC_viability: ACEA Biosciences xCELLigence Real-Time Cell Analysis on Androgen Receptor Antagonism for Viability (AID 2283776);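 note: 22Rv1 human prostate cancer cells growing on impedance electrode plates; area under impedance growth curve at 80 h after dosing as viability; hits lower the growth signal relative to DMSO meaning cytotoxicity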
Procedure, shortened: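 Viability endpoint from label-free cell-index monitoring: 22Rv1 cultures treated with an eight-point 1:4 dilution series starting at 100 uM final, AUC at 80 h fitted against DMSO.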

[3] = tested on: frog Estrogen Receptor (ESR1), gene 398734; assay: ATG_frER1_XSP1: Attagene TRANS-FACTORIAL Multi-Species (XSP1) HepG2 Assay for frog Estrogen Receptor (ESR1) (AID 2283777)
Procedure, shortened: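 Human hepatoma HepG2 cells carried transiently transfected multiplexed Gal4-driven reporters and were exposed to test chemicals for 24 hours. Transcripts were quantified by fluorescent RT-PCR with capillary electrophoresis, referenced to DMSO.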

[4] = tested on: zebrafish Estrogen Receptor (ESR2A), gene 317734; assay: ATG_zfER2a_XSP1: Attagene TRANS-FACTORIAL Multi-Species (XSP1) HepG2 Assay for zebrafish Estrogen Receptor (ESR2A) (AID 2283778)
Procedure, shortened: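 Cells were transfected, dosed for 24 h, then total RNA was isolated. After oligo(dT) reverse transcription, reporter sequences were amplified, FAM-labelled by primer extension, digested with HpaI and sized by capillary electrophoresis; DMSO served as baseline.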

[5] = target: chicken Estrogen Receptor (ESR1), ESR1 (gene 396099) (UniProt P06212); assay: ATG_chERa_XSP1: Attagene TRANS-FACTORIAL Multi-Species (XSP1) HepG2 Assay for chicken Estrogen Receptor (ESR1) (AID 2283779)
Chain of chicken Estrogen Receptor (ESR1), ESR1 (gene 396099) (P06212 whole entry, looked up, the tested form may be a part): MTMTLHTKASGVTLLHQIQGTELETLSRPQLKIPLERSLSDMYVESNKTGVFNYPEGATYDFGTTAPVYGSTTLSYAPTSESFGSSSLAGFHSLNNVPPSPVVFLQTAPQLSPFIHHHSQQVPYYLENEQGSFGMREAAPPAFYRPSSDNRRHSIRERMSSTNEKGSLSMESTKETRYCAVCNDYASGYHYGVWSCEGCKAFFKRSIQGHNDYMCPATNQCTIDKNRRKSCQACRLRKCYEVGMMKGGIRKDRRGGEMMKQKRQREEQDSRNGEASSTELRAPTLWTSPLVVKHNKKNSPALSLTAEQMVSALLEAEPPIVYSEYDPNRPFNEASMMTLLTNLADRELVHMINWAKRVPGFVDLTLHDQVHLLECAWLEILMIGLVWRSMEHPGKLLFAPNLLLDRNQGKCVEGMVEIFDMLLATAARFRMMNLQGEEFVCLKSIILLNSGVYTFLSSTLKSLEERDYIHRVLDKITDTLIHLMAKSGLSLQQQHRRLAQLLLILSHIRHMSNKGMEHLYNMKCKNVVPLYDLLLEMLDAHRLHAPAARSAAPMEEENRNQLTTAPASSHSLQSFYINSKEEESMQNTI
Procedure, shortened: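 Human liver HepG2, transient MRTU transfection (NR-Gal4 chimeras, GAL4-UAS reporters); 24 h compound exposure; 3 nM 6-alpha-fluorotestosterone in medium. Total RNA → RT-PCR → 6-FAM primer extension → HpaI → CE. Positive direction vs DMSO baseline.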

[6] = tested on: turtle Estrogen Receptor (ESR1), gene 101933533; assay: ATG_trERa_XSP1: Attagene TRANS-FACTORIAL Multi-Species (XSP1) HepG2 Assay for turtle Estrogen Receptor (ESR1) (AID 2283781)
Procedure, shortened: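 Activity was taken as gain of reporter transcript over DMSO controls. HepG2 cells carrying GAL4-UAS-driven reporters were exposed for 24 h before RNA was extracted and reporter sequences were measured by fluorescence after capillary separation.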

[7] = target: Estrogen receptor beta (Homo sapiens) (UniProt Q92731); assay: ATG_hERb_XSP1: Attagene TRANS-FACTORIAL Multi-Species (XSP1) HepG2 Assay for human Estrogen Receptor (ESR2) (AID 2283788)
Chain of Estrogen receptor beta (Homo sapiens) (Q92731 whole entry, looked up, the tested form may be a part): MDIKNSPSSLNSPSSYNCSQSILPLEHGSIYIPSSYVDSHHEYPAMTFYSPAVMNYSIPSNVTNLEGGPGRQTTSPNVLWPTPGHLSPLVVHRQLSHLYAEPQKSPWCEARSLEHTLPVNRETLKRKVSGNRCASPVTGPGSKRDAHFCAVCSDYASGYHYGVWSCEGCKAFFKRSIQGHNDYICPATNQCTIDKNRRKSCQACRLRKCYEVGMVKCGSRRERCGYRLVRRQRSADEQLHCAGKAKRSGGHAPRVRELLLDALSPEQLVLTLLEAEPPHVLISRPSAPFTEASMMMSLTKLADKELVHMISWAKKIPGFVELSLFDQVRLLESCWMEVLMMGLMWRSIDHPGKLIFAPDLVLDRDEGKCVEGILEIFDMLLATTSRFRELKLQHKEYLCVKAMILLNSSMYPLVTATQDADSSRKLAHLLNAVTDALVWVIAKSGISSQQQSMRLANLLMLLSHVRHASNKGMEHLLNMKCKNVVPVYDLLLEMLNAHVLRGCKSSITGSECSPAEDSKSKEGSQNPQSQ
Procedure, shortened: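 Measured endpoint is transcriptional gain of signal from a GAL4-UAS reporter controlled by chimeric ERβ in HepG2 liver cells. Exposure lasts 24 h alongside 3 nM 6-alpha-fluorotestosterone, with DMSO as negative control.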

[8] = ATG_M_06_XSP1: Attagene TRANS-FACTORIAL Multi-Species (XSP1) HepG2 Assay for M06 Transcription Factor (Internal Marker) (AID 2283790)
Procedure, shortened: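 Transfected HepG2 multi-reporter system treated 24 h in the presence of 3 nM 6-alpha-fluorotestosterone. The M06 internal marker transcript was quantified by RT-PCR with capillary electrophoresis as a background control, and gain of signal was scored versus DMSO.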

[9] = ATG_M_61_XSP1: Attagene TRANS-FACTORIAL Multi-Species (XSP1) HepG2 Assay for M61 Transcription Factor (Internal Marker) (AID 2283797)
Procedure, shortened: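 HepG2 cells transiently transfected with multiplexed GAL4-driven reporter units, dosed 24 h with 3 nM 6-alpha-fluorotestosterone present. Reporter mRNA quantified by RT-PCR, 6-FAM labelling, HpaI digestion and capillary electrophoresis; internal-marker background control, gain of signal versus DMSO.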

[10] = ATG_M_19_XSP1: Attagene TRANS-FACTORIAL Multi-Species (XSP1) HepG2 Assay for M19 Transcription Factor (Internal Marker) (AID 2283798)
Procedure, shortened: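 HepG2 cells transiently transfected with multiplexed GAL4-UAS reporter units, dosed 24 h with 3 nM 6-alpha-fluorotestosterone present for partial AR stimulation. Reporter mRNA measured by RT-PCR with capillary electrophoresis; gain-of-signal fitted relative to DMSO.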

[11] = ATG_M_32_XSP1: Attagene TRANS-FACTORIAL Multi-Species (XSP1) HepG2 Assay for M32 Transcription Factor (Internal Marker) (AID 2283799)
Procedure, shortened: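 HepG2 cells transiently transfected with multi-species TRANS reporter units, dosed 24 h with 3 nM 6-alpha-fluorotestosterone present. Internal-marker reporter mRNA quantified by RT-PCR and capillary electrophoresis; positive-direction fit versus DMSO.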

[12] = target: Peroxisome proliferator-activated receptor gamma (Homo sapiens) (UniProt P37231); assay: ATG_hPPARg_XSP1: Attagene TRANS-FACTORIAL Multi-Species (XSP1) HepG2 Assay for human Peroxisome Proliferator-activated Receptor gamma (PPARg) (AID 2283800)
Chain of Peroxisome proliferator-activated receptor gamma (Homo sapiens) (P37231 whole entry, looked up, the tested form may be a part): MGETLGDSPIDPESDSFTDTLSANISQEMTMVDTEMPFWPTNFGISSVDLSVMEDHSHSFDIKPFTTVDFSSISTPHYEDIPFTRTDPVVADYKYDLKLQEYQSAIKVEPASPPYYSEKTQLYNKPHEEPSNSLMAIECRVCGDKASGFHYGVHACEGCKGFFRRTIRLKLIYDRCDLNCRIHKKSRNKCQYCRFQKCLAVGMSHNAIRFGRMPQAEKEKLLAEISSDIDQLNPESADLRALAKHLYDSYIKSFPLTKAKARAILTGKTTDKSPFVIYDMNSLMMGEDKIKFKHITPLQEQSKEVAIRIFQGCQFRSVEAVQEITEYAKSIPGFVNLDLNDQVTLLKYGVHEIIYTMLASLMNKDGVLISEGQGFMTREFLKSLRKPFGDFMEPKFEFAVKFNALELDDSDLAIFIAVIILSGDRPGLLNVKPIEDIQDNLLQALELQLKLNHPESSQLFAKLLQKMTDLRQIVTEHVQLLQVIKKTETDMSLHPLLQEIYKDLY
Procedure, shortened: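 HepG2 cells transiently transfected with GAL4-UAS reporter units carrying chimeric NR-Gal4 proteins; 3 nM 6-alpha-fluorotestosterone present. After 24 h dosing, reporter mRNA quantified by RT-PCR and capillary electrophoresis; gain of signal relative to DMSO.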

[13] = target: mouse Peroxisome Proliferator-activated Receptor gamma (PPARg), Pparg (gene 19016) (UniProt P37238); assay: ATG_mPPARg_XSP1: Attagene TRANS-FACTORIAL Multi-Species (XSP1) HepG2 Assay for mouse Peroxisome Proliferator-activated Receptor gamma (PPARg) (AID 2283802)
Chain of mouse Peroxisome Proliferator-activated Receptor gamma (PPARg), Pparg (gene 19016) (P37238 whole entry, looked up, the tested form may be a part): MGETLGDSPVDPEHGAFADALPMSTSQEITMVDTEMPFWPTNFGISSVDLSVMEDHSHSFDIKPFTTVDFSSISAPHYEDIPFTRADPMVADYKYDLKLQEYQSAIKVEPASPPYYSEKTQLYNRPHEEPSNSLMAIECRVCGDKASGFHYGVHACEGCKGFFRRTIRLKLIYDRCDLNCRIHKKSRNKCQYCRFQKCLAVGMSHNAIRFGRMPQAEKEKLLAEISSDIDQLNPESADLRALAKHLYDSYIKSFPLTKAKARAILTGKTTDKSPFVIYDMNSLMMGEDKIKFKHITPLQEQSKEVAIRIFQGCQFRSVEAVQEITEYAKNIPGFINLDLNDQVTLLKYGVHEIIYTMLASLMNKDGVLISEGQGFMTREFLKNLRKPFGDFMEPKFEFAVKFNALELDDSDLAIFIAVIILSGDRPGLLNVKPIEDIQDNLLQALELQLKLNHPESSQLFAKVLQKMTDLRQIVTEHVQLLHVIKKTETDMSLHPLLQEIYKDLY
Procedure, shortened: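 HepG2 cells transiently transfected with GAL4-UAS reporter units driven by mouse PPARg–GAL4 chimera; 3 nM 6-alpha-fluorotestosterone present. After 24 h dosing, reporter mRNA quantified by RT-PCR, fluorescent labelling and capillary electrophoresis; gain of signal versus DMSO.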

[14] = ACEA_ER_AUC_viability: ACEA Biosciences xCELLigence Real-Time Cell Analysis on Estrogen Receptor Agonism for Viability (AID 2283782);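 note: continuous compound exposure with impedance area under curve over 80 h; hit means loss of impedance signal meaning reduced cell growth or viability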
Procedure, shortened: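 T-47D; phenol red-free RPMI1640 + 10% CS-FBS; 8 conc., 1:4 serial, max 100 uM final, ≤0.5% DMSO; n = 2; continuous exposure; impedance monitored to 80 h post-dose; AUC vs DMSO.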

[15] = STM_H9_NormalizedViability: Cytotoxicity Assessment at 120 hours in the Stemina devTOX quickPredict H9 human embryonic stem cell (hESC)-based Assay (AID 2283784)
Procedure, shortened: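 Undifferentiated H9 hESCs kept pluripotent were exposed to compound, with media and chemical replaced every 24h. CellTiter-Fluor protease-substrate fluorescence was background-corrected and normalized per plate to the 0.1% DMSO vehicle; signal loss indicates reduced viability.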

AR (gene 367) = AR (gene 367) (UniProt P10275); assay: ACEA_AR_antagonist_80hr: ACEA Biosciences xCELLigence Real-Time Cell Analysis on Androgen Receptor Antagonism for Proliferation (AID 2283787);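 note: 22Rv1 human prostate cancer cells with growth followed by electrical impedance; hits lower the impedance growth signal relative to DMSO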
Chain of AR (gene 367) (P10275 whole entry, looked up): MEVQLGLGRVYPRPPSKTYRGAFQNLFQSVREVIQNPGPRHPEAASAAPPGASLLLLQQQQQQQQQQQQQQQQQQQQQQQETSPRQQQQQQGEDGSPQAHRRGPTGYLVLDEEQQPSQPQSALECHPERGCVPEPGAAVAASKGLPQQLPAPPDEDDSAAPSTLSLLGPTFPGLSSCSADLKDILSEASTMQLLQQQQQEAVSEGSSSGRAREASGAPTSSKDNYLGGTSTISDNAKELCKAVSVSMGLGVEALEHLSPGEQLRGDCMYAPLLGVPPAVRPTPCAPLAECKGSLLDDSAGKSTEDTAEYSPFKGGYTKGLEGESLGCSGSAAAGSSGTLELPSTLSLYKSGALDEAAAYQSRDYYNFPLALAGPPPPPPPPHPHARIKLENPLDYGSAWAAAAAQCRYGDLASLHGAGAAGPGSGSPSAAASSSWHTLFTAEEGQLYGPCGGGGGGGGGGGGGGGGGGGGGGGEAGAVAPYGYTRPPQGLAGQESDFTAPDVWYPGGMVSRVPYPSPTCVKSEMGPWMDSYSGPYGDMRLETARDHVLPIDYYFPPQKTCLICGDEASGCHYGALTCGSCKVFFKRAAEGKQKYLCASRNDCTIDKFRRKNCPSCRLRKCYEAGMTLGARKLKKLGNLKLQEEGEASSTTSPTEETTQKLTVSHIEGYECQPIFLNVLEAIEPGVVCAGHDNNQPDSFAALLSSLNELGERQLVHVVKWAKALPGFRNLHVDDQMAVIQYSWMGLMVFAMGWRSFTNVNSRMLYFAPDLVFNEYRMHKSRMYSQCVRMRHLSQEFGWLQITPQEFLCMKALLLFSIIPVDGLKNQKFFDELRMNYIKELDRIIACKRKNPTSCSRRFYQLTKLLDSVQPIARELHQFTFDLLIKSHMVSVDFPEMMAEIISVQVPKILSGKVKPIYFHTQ
Procedure, shortened: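 Growth-kinetic antagonist readout in 22Rv1 cells, taken 80 h after continuous compound exposure. Activity fitted as signal loss relative to DMSO negative control.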

Which results are given for `CCOP(=S)(OCC)Oc1ccc2c(C)c(Cl)c(=O)oc2c1`?
outcome [1]: inactive; AC50 [2]: 31 µM (active); outcome [3]: inactive; outcome [4]: inactive; outcome [5]: inactive; outcome [6]: inactive; outcome [7]: inactive; outcome [8]: inactive; outcome [9]: inactive; outcome [10]: inactive; outcome [11]: inactive; AC50 [12]: 11.4 µM (active); AC50 [13]: 26.7 µM (active)

For `CC1(C(=O)Nc2ccc(O)c(Cl)c2Cl)CCCCC1`, which AC50 [1] is on record?
Its AC50 is 64.9 µM (active).

And the AC50 [2]?
The AC50 was 50 µM (active).

Which outcome [1] does the source give for `CCOP(=S)(OCC)Oc1ccc([N+](=O)[O-])cc1` here?
Its outcome is “inactive”.

What about the outcome [2] of the same molecule?
The outcome was “inactive”.

What about the outcome [14] of the same molecule?
Its outcome is “inactive”.

For `CCOC(=O)CC(SP(=O)(OC)OC)C(=O)OCC` (stereo not given), which outcome [1] is on record?
The outcome was “inactive”.

And the outcome [2]?
Its outcome is “inactive”.

What about the outcome [14] of the same molecule?
The outcome was “inactive”.

With `CN(C)NC(=O)CCC(=O)O` as the molecule, how does the outcome [1] read?
Its outcome is “inactive”.

And the outcome [2]?
The outcome was “inactive”.

And the outcome [14]?
Its outcome is “inactive”.

With `CSc1nnc(C(C)(C)C)c(=O)n1N` as the molecule, how does the outcome [1] read?
The outcome was “inactive”.

And the outcome [2]?
Its outcome is “inactive”.

What about the outcome [14] of the same molecule?
The outcome was “inactive”.

And the outcome [15]?
The outcome was “inactive”.

With `CC(C1CC1)C(O)(Cn1cncn1)c1ccc(Cl)cc1` (stereo not given) as the molecule, how does the AC50 [1] read?
The AC50 was 49.8 µM (active).

And the AC50 [2]?
The AC50 was 49.8 µM (active).

And the outcome [14]?
Its outcome is “inactive”.

And the outcome [15]?
Its outcome is “inactive”.

Which AC50 [1] does the source give for `CCOP(=O)(NC(C)C)Oc1ccc(SC)c(C)c1` (stereo not given) here?
The AC50 was 9.92 µM (active).

And the AC50 [2]?
The AC50 was 32.7 µM (active).

And the AC50 (AR (gene 367))?
Its AC50 is 40.5 µM (active).

For `CN1COCN(Cc2cnc(Cl)s2)C1=N[N+](=O)[O-]`, which outcome [2] is on record?
Its outcome is “inactive”.

Which outcome [1] does the source give for `CC1=NNC(=O)N(/N=C/c2cccnc2)C1` here?
Its outcome is “inactive”.

And the outcome [2]?
Its outcome is “inactive”.

What about the outcome [14] of the same molecule?
Its outcome is “inactive”.

What about the outcome [15] of the same molecule?
The outcome was “inactive”.

What does the source list for `CSC1=N[C@@](C)(c2ccccc2)C(=O)N1Nc1ccccc1`?
AC50 [1]: 31.6 µM (active); AC50 [2]: 18.1 µM (active); AC50 [15]: 30.1 µM (active)

For `CC(COc1ccc(Oc2ccccc2)cc1)Oc1ccccn1` (stereo not given), which AC50 [1] is on record?
Its AC50 is 58.9 µM (active).

What about the AC50 [2] of the same molecule?
The AC50 was 64.6 µM (active).

And the outcome [14]?
Its outcome is “inactive”.

And the outcome [15]?
Its outcome is “inactive”.

And the AC50 (AR (gene 367))?
Its AC50 is 66.3 µM (active).

What does the source list for `FC(F)C(F)(F)OCC(Cn1cncn1)c1ccc(Cl)cc1Cl` (stereo not given)?
AC50 [1]: 66.4 µM (active); AC50 [2]: 60.5 µM (active); AC50 [14]: 75.7 µM (active); outcome [15]: inactive

Which outcome [1] does the source give for `C[N+]1(C)CCCCC1` here?
The outcome was “inactive”.

And the outcome [2]?
The outcome was “inactive”.

What about the outcome [15] of the same molecule?
Its outcome is “inactive”.

Which results are given for `CC(C)[C@H](C(=O)O[C@H](C#N)c1cccc(Oc2ccccc2)c1)c1ccc(Cl)cc1`?
AC50 [1]: 17.2 µM (active); outcome [15]: inactive

With `CNc1cnn(-c2cccc(C(F)(F)F)c2)c(=O)c1Cl` as the molecule, how does the outcome [1] read?
The outcome was “inactive”.

And the outcome [2]?
Its outcome is “inactive”.

What about the outcome [15] of the same molecule?
The outcome was “inactive”.

For `CC(Oc1cccc(Cl)c1)C(=O)O` (stereo not given), which outcome [2] is on record?
Its outcome is “inactive”.

With `CN(C)[C@@H]1C(=O)C(C(N)=O)=C(O)[C@@]2(O)C(=O)C3=C(O)c4c(O)cccc4[C@@](C)(O)[C@H]3[C@H](O)[C@@H]12` as the molecule, how does the AC50 [1] read?
Its AC50 is 50 µM (active).

What about the AC50 [2] of the same molecule?
The AC50 was 50 µM (active).

And the AC50 [15]?
Its AC50 is 50 µM (active).

With `CCOP(=O)(OCC)Oc1cc(C)nc(C(C)C)n1` as the molecule, how does the outcome [2] read?
Its outcome is “inactive”.

What about the outcome [14] of the same molecule?
The outcome was “inactive”.

With `CCOC(=O)COc1cc(-c2nn(C)c(OC(F)F)c2Cl)c(F)cc1Cl` as the molecule, how does the outcome [1] read?
Its outcome is “inactive”.

What about the AC50 [2] of the same molecule?
The AC50 was 16.6 µM (active).

And the outcome [14]?
The outcome was “inactive”.

What about the AC50 (AR (gene 367)) of the same molecule?
Its AC50 is 28.1 µM (active).
